Activity calls are given as the source filed them.
How the values were obtained:
[1] = tested on: Human papillomavirus type 1a protein E7 (residues 44-93); assay: small molecules binding HPV E7 44-93 – biochemical, small-molecule microarray, residues 44-93, 635 nm fluorescence, primary screen (AID 1108); conditions: fluorescence 635 nm, higher = more signal;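 note: E7 fragment applied at 1 µg/mL in TBST for 1 h at 4 C; score combines spot fluorescence with its signal to noise ratio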
[2] = hepatitis C replication reporter changes, two-sided – Huh7 cells, luciferase reporter, HCV replication inhibitor project, primary screen (AID 1109); conditions: Huh7 HCV replicon luciferase reporter, 48 h; higher = more signal;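 note: huh7 hepatoma cells harbouring a luciferase neomycin HCV replicon reporter; luciferase luminescence as measure of HCV replicon replication; test concentration not given here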
[3] = target: Left-right determination factor 2 (Homo sapiens) (UniProt O00292); assay: small molecules binding LEFTY2 protein – biochemical, small-molecule microarray, 635 nm fluorescence scan, primary screen (AID 1110); conditions: higher = more signal
[4] = target: Calmodulin-1 (Homo sapiens) (UniProt P0DP23); assay: small molecules binding calmodulin-1 with EGTA – biochemical, small-molecule microarray, Cy5-labelled CALM1, profiling panel (AID 1111); conditions: Cy5-CALM1 binding fluorescence, higher = more signal;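 note: labelled calmodulin applied in Tris saline Tween buffer holding calcium plus EGTA and DTT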
[5] = target: Calmodulin-1 (Homo sapiens) (UniProt P0DP23); assay: small molecules binding Ca-loaded calmodulin-1 – biochemical, small-molecule microarray, Cy5-labelled CALM1, plus calcium, artefact control for SMM control-protein annotation, profiling panel (AID 1112); conditions: Cy5-CALM1 binding fluorescence, higher = more signal;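 note: score merges spot fluorescence with signal to noise from triplicate slides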
[6] = probe aWnt5a binding to arrayed compounds – biochemical, biotinylated probe, 635/667 nm fluorescence, primary screen (AID 1113); conditions: small-molecule microarray, higher = more signal;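 note: score merges 667 nm fluorescence intensity with signal-to-noise per printed feature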
[7] = probe aShh binding to arrayed compounds – biochemical, biotinylated probe, 635/667 nm fluorescence, primary screen (AID 1114); conditions: small-molecule microarray, higher = more signal;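 note: probe is biotin-labelled aShh protein from a stem cell growth factor screen; measures binding of labelled protein to compounds printed on the slide; score merges feature fluorescence at 667 nm with signal-to-noise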
[8] = probe aNog binding to arrayed compounds – biochemical, biotinylated probe, 635/667 nm fluorescence, primary screen (AID 1115); conditions: small-molecule microarray, higher = more signal;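 note: probe is biotinylated aNog protein used at 0.15 µg/mL for 1 h at 4 C; z-score combines 667 nm fluorescence of each spot with its signal to noise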
[9] = target: Torsin-1A-interacting protein 1 (Homo sapiens) (UniProt Q5JTV8); assay: compound microarray binding of lysate hLAP1 – cell lysate, small-molecule microarray, COS7 lysate, 635/667 nm fluorescence, primary screen (AID 1116); conditions: 635 nm fluorescence, higher = more signal
[10] = target: Alpha-bungarotoxin (Bungarus multicinctus) (UniProt P60615); assay: compounds binding labelled alpha-BTX control protein – biochemical, small-molecule microarray, Alexa647 label, 635/667 nm fluorescence, artefact control for SMM control protein annotation, profiling panel (AID 1117); conditions: alpha-BTX-A647 binding fluorescence, higher = more signal
Albumin (Bos taurus) = Albumin (Bos taurus) (UniProt P02769); assay: compounds binding labelled BSA control protein – biochemical, small-molecule microarray, Alexa647 label, 635/667 nm fluorescence, artefact control for SMM control protein annotation, profiling panel (AID 1118); conditions: BSA-A647 binding, fluorescence 635 nm, higher = more signal;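 note: score merges 667 nm emission intensity and signal-to-noise per printed compound spot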
[11] = probe aXIP binding to arrayed compounds – biochemical, NeuroSMM set, 635/667 nm fluorescence, primary screen (AID 1119); conditions: small-molecule microarray, higher = more signal, called active from +8 up or from −8 down;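 note: probe is the protein aXip251-270 applied at 1 µg/mL to compound-printed slides; binding of probe to printed compounds measured as 667 nm fluorescence plus signal to noise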
[12] = probe aNOTCH3 binding on compound microarray – biochemical, small-molecule microarray, 635/667 nm fluorescence, primary screen (AID 1120); conditions: higher = more signal;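 note: probe is a biotin-tagged antibody raised against NOTCH3 rather than NOTCH3 protein; score merges spot fluorescence near 667 nm with spot signal to noise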
[13] = probe aNOTCH2 binding on compound microarray – biochemical, small-molecule microarray, 635/667 nm fluorescence, primary screen (AID 1121); conditions: higher = more signal;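 note: score merges feature fluorescence read at 667 nm with its signal to noise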
[14] = target: Carbonic anhydrase 2 (Homo sapiens) (UniProt P00918); assay: compounds binding carbonic anhydrase 2 – biochemical, small-molecule microarray, Alexa647-labelled CAII, profiling panel (AID 1122); conditions: CAII-A647 binding fluorescence, higher = more signal
[15] = COS7 lysate on small-molecule microarray, probe aHis, 635 nm (AID 1123); conditions: COS7 cell lysate, fluorescence, higher = more signal;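 note: z-score combines 667nm fluorescence intensity with signal-to-noise per printed compound spot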
[16] = probe aLAP1 signal on lysate-treated microarray – cell lysate, small-molecule microarray, COS7 lysate, primary screen (AID 1124); conditions: probe aLAP1, fluorescence, higher = more signal;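 note: lysate comes from COS7 cells expressing LAP1 and is applied at 0.3 µg/mL; score merges spot fluorescence near 667 nm with signal-to-noise over triplicate slides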
Sam68 (KHDRBS1) = assay: compounds binding KHDRBS1 protein – biochemical, small-molecule microarray, 635 nm fluorescence, primary screen (AID 1125); conditions: higher = more signal;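 note: score merges 667 nm channel intensity with signal to noise over triplicate slides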
[17] = tested on: Chordin-like protein 2 (CHRDL2); assay: compounds binding chordin-like 2 – biochemical, small-molecule microarray, 635 nm fluorescence, primary screen (AID 1126); conditions: fluorescence 635 nm, higher = more signal;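 note: printed compound slides probed with Chrdl2 protein at 4 µg/mL for 1 h at 4 C; score merges 667 nm emission intensity with signal to noise over three replicate slides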
[18] = target: Concanavalin-A (Canavalia ensiformis) (UniProt P02866); assay: compounds binding concanavalin A lectin – biochemical, small-molecule microarray, Alexa647 label, 635 nm, artefact control for SMM control protein annotation, primary screen (AID 1127); conditions: ConA-A647 binding fluorescence, higher = more signal;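 note: z combines 667 nm emission intensity with signal-to-noise across three replicate slides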
Chain of Concanavalin-A (Canavalia ensiformis) (P02866 whole entry, looked up): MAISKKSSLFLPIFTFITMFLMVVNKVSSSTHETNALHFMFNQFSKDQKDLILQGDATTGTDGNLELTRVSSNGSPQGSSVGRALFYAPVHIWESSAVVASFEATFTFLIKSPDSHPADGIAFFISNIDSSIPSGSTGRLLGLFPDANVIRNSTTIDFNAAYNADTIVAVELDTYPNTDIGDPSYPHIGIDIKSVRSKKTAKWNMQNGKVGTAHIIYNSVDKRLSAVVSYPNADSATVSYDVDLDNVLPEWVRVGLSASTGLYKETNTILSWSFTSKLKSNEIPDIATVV

Chain of Albumin (Bos taurus) (P02769 whole entry, looked up): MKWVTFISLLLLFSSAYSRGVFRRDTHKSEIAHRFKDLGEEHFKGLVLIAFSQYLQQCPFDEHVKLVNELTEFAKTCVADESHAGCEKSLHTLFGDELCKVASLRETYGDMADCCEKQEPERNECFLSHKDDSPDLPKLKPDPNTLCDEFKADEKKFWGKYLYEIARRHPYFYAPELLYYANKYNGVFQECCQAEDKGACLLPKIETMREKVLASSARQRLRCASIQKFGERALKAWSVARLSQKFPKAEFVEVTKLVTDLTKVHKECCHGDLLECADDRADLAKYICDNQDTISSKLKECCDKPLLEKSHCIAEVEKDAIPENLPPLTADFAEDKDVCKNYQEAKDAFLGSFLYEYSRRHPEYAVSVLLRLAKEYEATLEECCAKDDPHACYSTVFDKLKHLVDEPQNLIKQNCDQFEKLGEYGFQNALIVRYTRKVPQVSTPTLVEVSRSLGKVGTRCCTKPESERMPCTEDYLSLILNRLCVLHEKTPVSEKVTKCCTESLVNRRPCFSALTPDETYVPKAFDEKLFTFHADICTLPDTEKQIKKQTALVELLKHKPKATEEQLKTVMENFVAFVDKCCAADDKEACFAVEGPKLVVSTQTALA
Chain of Torsin-1A-interacting protein 1 (Homo sapiens) (Q5JTV8 whole entry, looked up): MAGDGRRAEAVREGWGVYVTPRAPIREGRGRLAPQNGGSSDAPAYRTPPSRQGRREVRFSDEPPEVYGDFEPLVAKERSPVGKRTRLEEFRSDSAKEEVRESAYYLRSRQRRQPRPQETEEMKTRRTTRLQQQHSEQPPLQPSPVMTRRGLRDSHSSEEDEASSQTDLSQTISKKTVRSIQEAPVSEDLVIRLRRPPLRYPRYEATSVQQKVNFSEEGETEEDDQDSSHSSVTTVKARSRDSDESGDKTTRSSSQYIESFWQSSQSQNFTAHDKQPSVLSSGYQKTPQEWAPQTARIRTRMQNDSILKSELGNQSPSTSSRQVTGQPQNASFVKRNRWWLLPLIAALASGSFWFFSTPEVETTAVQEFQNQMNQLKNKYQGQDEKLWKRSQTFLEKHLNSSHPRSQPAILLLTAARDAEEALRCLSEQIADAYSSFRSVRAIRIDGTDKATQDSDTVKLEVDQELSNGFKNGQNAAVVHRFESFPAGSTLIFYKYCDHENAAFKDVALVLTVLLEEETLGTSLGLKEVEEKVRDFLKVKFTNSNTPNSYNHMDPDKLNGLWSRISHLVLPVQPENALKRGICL
Chain of Left-right determination factor 2 (Homo sapiens) (O00292 whole entry, looked up): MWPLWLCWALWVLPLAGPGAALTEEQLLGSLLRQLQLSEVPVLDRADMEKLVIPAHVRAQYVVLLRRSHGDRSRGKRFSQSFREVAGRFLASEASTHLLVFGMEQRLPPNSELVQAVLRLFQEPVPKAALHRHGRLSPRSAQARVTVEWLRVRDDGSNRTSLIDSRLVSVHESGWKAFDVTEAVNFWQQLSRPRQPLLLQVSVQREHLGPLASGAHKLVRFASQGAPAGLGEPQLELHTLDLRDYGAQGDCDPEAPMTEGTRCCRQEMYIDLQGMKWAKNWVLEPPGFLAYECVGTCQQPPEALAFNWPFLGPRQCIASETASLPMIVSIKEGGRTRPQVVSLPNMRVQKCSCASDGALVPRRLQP
Chain of Alpha-bungarotoxin (Bungarus multicinctus) (P60615 whole entry, looked up): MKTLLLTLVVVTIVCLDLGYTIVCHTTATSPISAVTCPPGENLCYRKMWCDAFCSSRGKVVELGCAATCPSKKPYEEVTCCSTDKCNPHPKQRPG

CCc1cc2c(nc1CC)CCN(CCC(C)=NO[C@@H](C)c1cn([C@H](CO)Cc3ccccc3)nn1)C2
composite z-score [1]: -0.296
z-score [2]: -2.1
composite z-score [3]: 0.483
composite z-score [4]: -0.41
composite z-score [5]: -0.555
composite z-score [6]: -0.096
composite z-score [7]: -0.147
composite z-score [8]: -0.203
composite z-score [9]: -0.11
composite z-score [10]: 0.312
composite z-score (Albumin (Bos taurus)): -0.0957
composite Z-score [11]: 0.117 (inactive)
composite z-score [12]: -0.0072
composite z-score [13]: -0.0956
composite z-score [14]: 0.317
composite z-score [15]: -0.0909
composite z-score [16]: 0.12
composite z-score (Sam68 (KHDRBS1)): -0.0161
composite z-score [17]: 0.231
composite z-score [18]: 0.0209

CCOC(=O)[C@H](Cc1ccccc1)NC(=O)CCC1CC(OC(=O)NCCc2ccc(F)cc2)CC2(CCCC(COC(=O)NCC3CCCCC3)O2)O1 (stereo not given in full)
composite z-score [1]: 1.38
z-score [2]: -0.019
composite z-score [3]: 1.03
composite z-score [4]: 0.325
composite z-score [5]: -0.207
composite z-score [6]: -0.232
composite z-score [7]: -0.2
composite z-score [8]: -0.273
composite z-score [9]: 0.237
composite z-score [10]: 0.289
composite z-score (Albumin (Bos taurus)): 0.505
composite Z-score [11]: -0.539 (inactive)
composite z-score [12]: 0.18
composite z-score [13]: -0.0294
composite z-score [14]: 0.192
composite z-score [15]: 0.822
composite z-score [16]: 0.236
composite z-score (Sam68 (KHDRBS1)): 1.3
composite z-score [17]: 0.74
composite z-score [18]: 1.07

C#CCCCON=C1[C@H]2CCn3c(=O)n(C)c(=O)n3[C@H]2[C@H](O)[C@@H]2O[C@H]12
composite z-score [1]: 0.371
z-score [2]: 0.818
composite z-score [3]: 0.503
composite z-score [4]: -0.266
composite z-score [5]: -0.792
composite z-score [6]: -0.0486
composite z-score [7]: 0.0723
composite z-score [8]: 0.0762
composite z-score [9]: 0.35
composite z-score [10]: 0.0727
composite z-score (Albumin (Bos taurus)): -0.213
composite Z-score [11]: -0.496 (inactive)
composite z-score [12]: -0.0304
composite z-score [13]: -0.169
composite z-score [14]: -0.053
composite z-score [15]: 0.0971
composite z-score [16]: 0.723
composite z-score (Sam68 (KHDRBS1)): 0.406
composite z-score [17]: 0.833
composite z-score [18]: 0.543

CC(=O)OC[C@H]1O[C@H](CCON=C2[C@H]3CCn4c(=O)n(-c5ccccc5)c(=O)n4[C@H]3[C@H](O)[C@@H]3O[C@H]23)C=C[C@@H]1OC(C)=O
composite z-score [1]: 0.253
z-score [2]: -4.82
composite z-score [3]: 0.5
composite z-score [4]: -0.151
composite z-score [5]: -0.354
composite z-score [6]: 0.0001
composite z-score [7]: 0.089
composite z-score [8]: 0.449
composite z-score [9]: 0.322
composite z-score [10]: 0.415
composite z-score (Albumin (Bos taurus)): 0.378
composite Z-score [11]: 0.22 (inactive)
composite z-score [12]: 0.348
composite z-score [13]: 0.088
composite z-score [14]: 0.127
composite z-score [15]: 0.343
composite z-score [16]: -0.0654
composite z-score (Sam68 (KHDRBS1)): 0.283
composite z-score [17]: 0.47
composite z-score [18]: -0.0333

CO[C@@H]1C=CCC(=O)N2CCC[C@H]2C(=O)OC[C@@H](C)C(=O)OC[C@H]1C
composite z-score [1]: -0.291
z-score [2]: 0.189
composite z-score [3]: 0.837
composite z-score [4]: -0.759
composite z-score [5]: -1.02
composite z-score [6]: -0.0896
composite z-score [7]: -0.0362
composite z-score [8]: -0.246
composite z-score [9]: -0.0837
composite z-score [10]: -0.276
composite z-score (Albumin (Bos taurus)): -0.709
composite Z-score [11]: 1.36 (inactive)
composite z-score [12]: 0.138
composite z-score [13]: -0.0109
composite z-score [14]: -0.31
composite z-score [15]: -0.0865
composite z-score [16]: -0.176
composite z-score (Sam68 (KHDRBS1)): 0.465
composite z-score [17]: 1.05
composite z-score [18]: -1.08

C#CCCCON=C1C[C@@H](O)[C@@H](O)[C@@H]2[C@@H]3C(=O)N(c4cccc(Oc5ccccc5)c4)C(=O)[C@@H]3CC[C@H]12
composite z-score [1]: -0.578
z-score [2]: 0.18
composite z-score [3]: -0.914
composite z-score [4]: -0.423
composite z-score [5]: 0.361
composite z-score [6]: -0.172
composite z-score [7]: -0.138
composite z-score [8]: -0.237
composite z-score [9]: 0.441
composite z-score [10]: -0.702
composite z-score (Albumin (Bos taurus)): -0.302
composite Z-score [11]: 1.27 (inactive)
composite z-score [12]: -0.373
composite z-score [13]: -0.14
composite z-score [14]: 0.709
composite z-score [15]: 0.0922
composite z-score [16]: 0.762
composite z-score (Sam68 (KHDRBS1)): -0.582
composite z-score [17]: -0.771
composite z-score [18]: -0.387

CC(C)=NO[C@H](C)c1cn([C@H](CO)Cc2ccccc2)nn1
composite z-score [1]: 0.216
z-score [2]: -0.463
composite z-score [3]: 0.13
composite z-score [4]: 0.0595
composite z-score [5]: -0.0004
composite z-score [6]: 0.0438
composite z-score [7]: 0.0121
composite z-score [8]: 0.145
composite z-score [9]: -0.197
composite z-score [10]: -0.0691
composite z-score (Albumin (Bos taurus)): 0.364
composite Z-score [11]: -0.178 (inactive)
composite z-score [12]: -0.0932
composite z-score [13]: -0.123
composite z-score [14]: 0.13
composite z-score [15]: 0.559
composite z-score [16]: -0.536
composite z-score (Sam68 (KHDRBS1)): 0.444
composite z-score [17]: -0.0691
composite z-score [18]: 1.1

O=C1[C@H]2[C@H]3[C@H](O)[C@H](O)CC(=NOCc4ccccc4)[C@H]3CC[C@H]2C(=O)N1Cc1ccc2c(c1)OCO2
composite z-score [1]: -0.249
z-score [2]: -0.188
composite z-score [3]: 0.621
composite z-score [4]: -0.208
composite z-score [5]: -0.444
composite z-score [6]: -0.091
composite z-score [7]: -0.0553
composite z-score [8]: -0.243
composite z-score [9]: 0.336
composite z-score [10]: 0.413
composite z-score (Albumin (Bos taurus)): 0.116
composite Z-score [11]: -0.192 (inactive)
composite z-score [12]: 0.0116
composite z-score [13]: -0.146
composite z-score [14]: -0.0448
composite z-score [15]: 1.1
composite z-score [16]: 0.148
composite z-score (Sam68 (KHDRBS1)): -0.18
composite z-score [17]: 0.408
composite z-score [18]: -0.261

CC(C)=CCCC(C)=CCON=C1C[C@@H](O)[C@@H](O)[C@@H]2[C@@H]3C(=O)N(C(C)(C)C)C(=O)[C@@H]3CC[C@H]12
composite z-score [1]: 0.356
z-score [2]: 0.217
composite z-score [3]: 0.61
composite z-score [4]: -0.327
composite z-score [5]: -0.889
composite z-score [6]: -0.118
composite z-score [7]: -0.153
composite z-score [8]: -0.0446
composite z-score [9]: 0.452
composite z-score [10]: 0.135
composite z-score (Albumin (Bos taurus)): 0.161
composite Z-score [11]: 1.26 (inactive)
composite z-score [12]: 0.149
composite z-score [13]: -0.0846
composite z-score [14]: 0.0334
composite z-score [15]: 0.043
composite z-score [16]: 0.373
composite z-score (Sam68 (KHDRBS1)): 0.293
composite z-score [17]: 0.346
composite z-score [18]: 0.198

O=C1[C@H]2[C@H]3[C@H](O)[C@H](O)CC(=NOCc4ccccc4)[C@@H]3CC[C@H]2C(=O)N1c1ccc(F)cc1F
composite z-score [1]: -0.392
z-score [2]: 0.606
composite z-score [3]: 0.303
composite z-score [4]: -0.201
composite z-score [5]: -0.57
composite z-score [6]: -0.0519
composite z-score [7]: 0.0278
composite z-score [8]: 0.0369
composite z-score [9]: 0.0133
composite z-score [10]: 0.297
composite z-score (Albumin (Bos taurus)): 0.137
composite Z-score [11]: -0.155 (inactive)
composite z-score [12]: 0.0303
composite z-score [13]: -0.157
composite z-score [14]: 0.243
composite z-score [15]: 0.0305
composite z-score [16]: -0.294
composite z-score (Sam68 (KHDRBS1)): -0.806
composite z-score [17]: 0.0594
composite z-score [18]: 0.175

Source: PubChem BioAssay
